Assay [1] in a line: CEETOX_H295R_ESTRONE: CeeTox H295R High-throughput Steroidogenesis Assay for Estrone (AID 2283441).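 Further: estrone secreted into medium measured by LC-MS/MS after dansyl derivatization.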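 On AC50: human adrenal H295R cells prestimulated with forskolin for two days.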 To be noted: actives raise or lower the signal. An outline of the steps:
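Forskolin-stimulated H295R cells are treated 48 h with chemical, and estrone in the medium is measured by LC-MS/MS. Activity is fitted in both directions relative to DMSO controls, with chemicals diluted until MTT viability reaches at least 70%.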

Assay [2] is described as follows: CEETOX_H295R_PROG: CeeTox H295R High-throughput Steroidogenesis Assay for Progesterone (PROG) (AID 2283442).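 On AC50: human H295R adrenal cells primed with 10 µM forskolin before dosing.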 To be noted: actives raise or lower the signal. The essentials:
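Measured analyte is progesterone secreted by H295R cells at 48 h of chemical treatment, following 10 uM forskolin priming. Quantitation used HPLC-MS/MS against a 7-point standard curve; cytotoxicity was checked by MTT absorbance.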

Assay [3] in a line: CEETOX_H295R_TESTO: CeeTox H295R High-throughput Steroidogenesis Assay for Testosterone (TESTO) (AID 2283457). Conditions: actives raise or lower the signal. The essentials:
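Steroidogenesis in H295R cells following OECD 456 with minor changes; 48 h exposure. Medium testosterone by HPLC-MS/MS, DMSO as baseline, with MTT viability run in parallel.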

Read-out in assay [4]: Tumor necrosis factor receptor superfamily member 6 (Homo sapiens) (UniProt P25445)
In words: LTEA_HepaRG_FAS: Life Technologies and Expression Analysis (LTEA) Assay for Fas cell surface death receptor (FAS) using HepaRG (AID 2283447). Conditions: mRNA level, 48 h; actives raise or lower the signal. The essentials: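 Differentiated HepaRG cells in serum-free induction medium were exposed 48 h to 8 half-log concentrations up to 100 uM in 0.5% DMSO, in duplicate. FAS mRNA was measured by qRT-PCR normalised to ACTB, GAPDH and POLR2A; bidirectional fit versus DMSO.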

Read-out in assay [5]: Fatty acid synthase (Homo sapiens) (UniProt P49327)
In words: LTEA_HepaRG_FASN: Life Technologies and Expression Analysis (LTEA) Assay for Fatty Acid Synthase (FASN) using HepaRG (AID 2283448).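 On AC50: differentiated human HepaRG liver cells in serum-free induction medium.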 Conditions: mRNA level, 48 h; actives raise or lower the signal. The essentials:
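In human HepaRG cultures, 48 h chemical exposure (up to 100 uM, 0.5% DMSO) preceded TaqMan qRT-PCR of FASN.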

Read-out in assay [6]: Cyclin D2 (CCND2), CCND2 (gene 894)
The assay can be described thus: LTEA_HepaRG_CCND2: Life Technologies and Expression Analysis (LTEA) Assay for Cyclin D2 (CCND2) using HepaRG (AID 2283449).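 Further: CCND2 transcript measured by TaqMan qRT-PCR and normalised to three housekeeping genes.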 Conditions: mRNA level, 48 h; actives raise or lower the signal. The essentials:
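HepaRG, 48 h dosing, 8-pt half-log curve from 100 uM, 0.5% DMSO; duplicate wells. Readout: CCND2 transcript by microfluidic qRT-PCR, housekeeping-normalised; bidirectional fit vs DMSO baseline.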

Read-out in assay [7]: Cyclin Dependent Kinase Inhibitor 1A (CDKN1A), CDKN1A (gene 1026)
In words: LTEA_HepaRG_CDKN1A: Life Technologies and Expression Analysis (LTEA) Assay for Cyclin Dependent Kinase Inhibitor 1A (CDKN1A) using HepaRG (AID 2283450). Conditions: mRNA level, 48 h; actives raise or lower the signal. The essentials: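 Gain or loss of CDKN1A transcript is scored by bidirectional fitting against 0.5% DMSO vehicle. Human HepaRG cultures receive chemicals for 48 h across an 8-point series peaking at 100 uM; expression comes from qRT-PCR.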

Read-out in assay [8]: Cyclin D1 (CCND1), CCND1 (gene 595)
In words: LTEA_HepaRG_CCND1: Life Technologies and Expression Analysis (LTEA) Assay for Cyclin D1 (CCND1) using HepaRG (AID 2283451).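 On AC50: differentiated human HepaRG liver cells in serum-free induction medium; TaqMan qRT-PCR transcript level normalised to ACTB GAPDH and POLR2A housekeeping genes.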 To be noted: mRNA level, 48 h; actives raise or lower the signal. An outline of the steps: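 Expression change is measured by qRT-PCR in HepaRG cells after 48 h treatment across eight concentrations topping at 100 uM, with duplicate wells and DMSO (0.5%) serving as baseline for bidirectional fitting.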

Read-out in assay [9]: catalase (CAT), CAT (gene 847)
The assay can be described thus: LTEA_HepaRG_CAT: Life Technologies and Expression Analysis (LTEA) Assay for catalase (CAT) using HepaRG (AID 2283452). To be noted: mRNA level, 48 h; actives raise or lower the signal. An outline of the steps: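 HepaRG cells in serum-free induction medium, 0.5% DMSO vehicle, exposed 48 h in duplicate over 8 half-log concentrations from 100 uM. CAT mRNA measured by qRT-PCR, normalized to ACTB, GAPDH, POLR2A; bidirectional fit versus DMSO.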

Read-out in assay [10]: flavin-containing dimethylaniline monooxygenases 3 (FMO3), FMO3 (gene 2328)
In words: LTEA_HepaRG_FMO3: Life Technologies and Expression Analysis (LTEA) Assay for flavin-containing dimethylaniline monooxygenases 3 (FMO3) using HepaRG (AID 2283453).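 On AC50: differentiated human HepaRG liver cells in serum-free induction medium.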 Conditions: mRNA level, 48 h; actives raise or lower the signal. The essentials: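 Eight-point concentration-response in serum-free HepaRG cultures (top 100 uM, 0.5% DMSO, 48 h). Read-out: FMO3 mRNA level normalized to three endogenous control genes, fitted bidirectionally versus vehicle.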

Read-out in assay [11]: CFLAR gene, CFLAR (gene 8837)
In words: LTEA_HepaRG_CFLAR: Life Technologies and Expression Analysis (LTEA) Assay for CFLAR gene using HepaRG (AID 2283455). To be noted: mRNA level, 48 h; actives raise or lower the signal. An outline of the steps:
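qRT-PCR read-out (Fluidigm/TaqMan) of CFLAR mRNA, normalized to three housekeeping genes, in differentiated human HepaRG cells after 48 h chemical exposure; 8-point half-log series from 100 uM in 0.5% DMSO; bidirectional curve fitting versus DMSO.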

Read-out in assay [12]: Forkhead box O1 (FOXO1), FOXO1 (gene 2308)
The assay can be described thus: LTEA_HepaRG_FOXO1: Life Technologies and Expression Analysis (LTEA) Assay for Forkhead box O1 (FOXO1) using HepaRG (AID 2283456). Conditions: mRNA level, 48 h; actives raise or lower the signal. An outline of the steps:
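HepaRG, 48 h exposure, 8-pt half-log series from 100 uM in 0.5% DMSO, duplicates; Fluidigm qRT-PCR mRNA, housekeeping-normalised; bidirectional fit vs DMSO baseline.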

Read-out in assay [13]: growth arrest and DNA damage 45 (GADD45A), GADD45A (gene 1647)
In words: LTEA_HepaRG_GADD45A: Life Technologies and Expression Analysis (LTEA) Assay for growth arrest and DNA damage 45 (GADD45A) using HepaRG (AID 2283458). To be noted: mRNA level, 48 h; actives raise or lower the signal. The essentials:
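Eight-point concentration-response in HepaRG cells: 48 h chemical exposure, 0.5% DMSO vehicle, top dose 100 uM. Normalized qRT-PCR mRNA readout with bidirectional fitting relative to DMSO.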

Read-out in assay [14]: Forkhead box O3 (FOXO3), FOXO3 (gene 2309)
In words: LTEA_HepaRG_FOXO3: Life Technologies and Expression Analysis (LTEA) Assay for Forkhead box O3 (FOXO3) using HepaRG (AID 2283459). Conditions: mRNA level, 48 h; actives raise or lower the signal. An outline of the steps:
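qRT-PCR readout of FOXO3 transcript, normalized to three housekeeping genes (ACTB, GAPDH, POLR2A); gain or loss fitted against 0.5% DMSO vehicle. HepaRG cells, 48 h chemical exposure, 8-point half-log series, top 100 uM.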

Read-out in assay [15]: ABC Transporter (ABCB1), ABCB1 (gene 5243)
In words: LTEA_HepaRG_ABCB1: Life Technologies and Expression Analysis (LTEA) Assay for ABC Transporter (ABCB1) using HepaRG (AID 2283460). Conditions: mRNA level, 48 h; actives raise or lower the signal. The essentials:
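HepaRG, 48 h exposure, 8-pt half-log series from 100 uM, 0.5% DMSO vehicle, duplicates. Readout: ABCB1 transcript by Fluidigm TaqMan qRT-PCR, housekeeping-normalized; bidirectional curve fit vs DMSO baseline.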

Read-out in assay [16]: growth arrest and DNA damage 45 (GADD45B), GADD45B (gene 4616)
The assay can be described thus: LTEA_HepaRG_GADD45B: Life Technologies and Expression Analysis (LTEA) Assay for growth arrest and DNA damage 45 (GADD45B) using HepaRG (AID 2283461). Conditions: mRNA level, 48 h; actives raise or lower the signal. The essentials: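 Human HepaRG monolayers receive chemicals for 48 h at eight half-log concentrations, highest 100 uM, in 0.5% DMSO. Expression is measured by TaqMan qRT-PCR and normalized to ACTB, GAPDH and POLR2A.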

Read-out in assay [17]: ABC Transporter (ABCC3), ABCC3 (gene 8714)
In words: LTEA_HepaRG_ABCC3: Life Technologies and Expression Analysis (LTEA) Assay for ABC Transporter (ABCC3) using HepaRG (AID 2283462). To be noted: mRNA level, 48 h; actives raise or lower the signal. An outline of the steps: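 Transcriptional change of ABCC3 in HepaRG after 48 h treatment, determined by qRT-PCR normalized to endogenous controls. Concentrations spanned eight half-log steps to 100 uM in 0.5% DMSO.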

Read-out in assay [18]: ABC Transporter (ABCB11), ABCB11 (gene 8647)
In words: LTEA_HepaRG_ABCB11: Life Technologies and Expression Analysis (LTEA) Assay for ABC Transporter (ABCB11) using HepaRG (AID 2283463). Conditions: mRNA level, 48 h; actives raise or lower the signal. The essentials: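 HepaRG, 48 h exposure, 8-pt half-log CRC top 100 uM, 0.5% DMSO vehicle, duplicates. Readout: TaqMan qRT-PCR of ABCB11 mRNA, housekeeping-normalized (ACTB/GAPDH/POLR2A). Bidirectional fit vs DMSO baseline.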

Read-out in assay [19]: ABC Transporter (ABCC2), ABCC2 (gene 1244)
In words: LTEA_HepaRG_ABCC2: Life Technologies and Expression Analysis (LTEA) Assay for ABC Transporter (ABCC2) using HepaRG (AID 2283464). To be noted: mRNA level, 48 h; actives raise or lower the signal. An outline of the steps:
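After plating and 48 h culture, HepaRG medium is replaced with serum-free induction medium and chemicals are added (8 concentrations, max 100 uM, 0.5% DMSO) for 48 h. Total RNA then undergoes qRT-PCR for ABCC2 with housekeeping normalization.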

Read-out in assay [20]: Broad substrate specificity ATP-binding cassette transporter ABCG2 (Homo sapiens) (UniProt Q9UNQ0)
The assay can be described thus: LTEA_HepaRG_ABCG2: Life Technologies and Expression Analysis (LTEA) Assay for ABC Transporter (ABCG2) using HepaRG (AID 2283465). To be noted: mRNA level, 48 h; actives raise or lower the signal. The essentials:
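HepaRG, 48 h exposure, 8-pt half-log series from 100 uM, 0.5% DMSO vehicle, duplicates. Readout: ABCG2 transcript by qRT-PCR (Fluidigm array), housekeeping-normalized; bidirectional curve fit relative to DMSO baseline.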

Activity calls are given as the source filed them. How the source made its calls: active means hit-call score of the fitted dose curve at least 0.9, where 1 is the maximum; inactive means score below 0.9.

Experimental findings from PubChem BioAssay (EPA / NIEHS) are described below.

Broad substrate specificity ATP-binding cassette transporter ABCG2 (Homo sapiens), sequence (Q9UNQ0 whole entry, looked up): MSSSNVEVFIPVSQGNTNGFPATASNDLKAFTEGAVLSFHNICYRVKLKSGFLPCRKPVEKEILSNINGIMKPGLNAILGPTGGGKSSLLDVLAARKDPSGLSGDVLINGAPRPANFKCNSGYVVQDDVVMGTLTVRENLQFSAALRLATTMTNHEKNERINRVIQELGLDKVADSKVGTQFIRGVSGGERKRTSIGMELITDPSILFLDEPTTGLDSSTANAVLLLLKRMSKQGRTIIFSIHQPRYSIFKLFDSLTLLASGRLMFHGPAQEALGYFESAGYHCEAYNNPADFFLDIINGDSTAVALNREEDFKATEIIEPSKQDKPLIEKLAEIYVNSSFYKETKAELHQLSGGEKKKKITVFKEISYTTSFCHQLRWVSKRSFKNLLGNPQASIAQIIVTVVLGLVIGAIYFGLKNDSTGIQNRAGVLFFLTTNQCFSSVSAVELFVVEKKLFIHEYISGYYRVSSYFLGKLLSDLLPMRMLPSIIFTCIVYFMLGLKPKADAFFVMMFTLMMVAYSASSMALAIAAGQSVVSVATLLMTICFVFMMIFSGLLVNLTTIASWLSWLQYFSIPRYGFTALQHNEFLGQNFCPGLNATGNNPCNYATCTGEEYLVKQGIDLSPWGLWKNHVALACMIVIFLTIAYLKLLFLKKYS
Fatty acid synthase (Homo sapiens), sequence (P49327 whole entry, looked up): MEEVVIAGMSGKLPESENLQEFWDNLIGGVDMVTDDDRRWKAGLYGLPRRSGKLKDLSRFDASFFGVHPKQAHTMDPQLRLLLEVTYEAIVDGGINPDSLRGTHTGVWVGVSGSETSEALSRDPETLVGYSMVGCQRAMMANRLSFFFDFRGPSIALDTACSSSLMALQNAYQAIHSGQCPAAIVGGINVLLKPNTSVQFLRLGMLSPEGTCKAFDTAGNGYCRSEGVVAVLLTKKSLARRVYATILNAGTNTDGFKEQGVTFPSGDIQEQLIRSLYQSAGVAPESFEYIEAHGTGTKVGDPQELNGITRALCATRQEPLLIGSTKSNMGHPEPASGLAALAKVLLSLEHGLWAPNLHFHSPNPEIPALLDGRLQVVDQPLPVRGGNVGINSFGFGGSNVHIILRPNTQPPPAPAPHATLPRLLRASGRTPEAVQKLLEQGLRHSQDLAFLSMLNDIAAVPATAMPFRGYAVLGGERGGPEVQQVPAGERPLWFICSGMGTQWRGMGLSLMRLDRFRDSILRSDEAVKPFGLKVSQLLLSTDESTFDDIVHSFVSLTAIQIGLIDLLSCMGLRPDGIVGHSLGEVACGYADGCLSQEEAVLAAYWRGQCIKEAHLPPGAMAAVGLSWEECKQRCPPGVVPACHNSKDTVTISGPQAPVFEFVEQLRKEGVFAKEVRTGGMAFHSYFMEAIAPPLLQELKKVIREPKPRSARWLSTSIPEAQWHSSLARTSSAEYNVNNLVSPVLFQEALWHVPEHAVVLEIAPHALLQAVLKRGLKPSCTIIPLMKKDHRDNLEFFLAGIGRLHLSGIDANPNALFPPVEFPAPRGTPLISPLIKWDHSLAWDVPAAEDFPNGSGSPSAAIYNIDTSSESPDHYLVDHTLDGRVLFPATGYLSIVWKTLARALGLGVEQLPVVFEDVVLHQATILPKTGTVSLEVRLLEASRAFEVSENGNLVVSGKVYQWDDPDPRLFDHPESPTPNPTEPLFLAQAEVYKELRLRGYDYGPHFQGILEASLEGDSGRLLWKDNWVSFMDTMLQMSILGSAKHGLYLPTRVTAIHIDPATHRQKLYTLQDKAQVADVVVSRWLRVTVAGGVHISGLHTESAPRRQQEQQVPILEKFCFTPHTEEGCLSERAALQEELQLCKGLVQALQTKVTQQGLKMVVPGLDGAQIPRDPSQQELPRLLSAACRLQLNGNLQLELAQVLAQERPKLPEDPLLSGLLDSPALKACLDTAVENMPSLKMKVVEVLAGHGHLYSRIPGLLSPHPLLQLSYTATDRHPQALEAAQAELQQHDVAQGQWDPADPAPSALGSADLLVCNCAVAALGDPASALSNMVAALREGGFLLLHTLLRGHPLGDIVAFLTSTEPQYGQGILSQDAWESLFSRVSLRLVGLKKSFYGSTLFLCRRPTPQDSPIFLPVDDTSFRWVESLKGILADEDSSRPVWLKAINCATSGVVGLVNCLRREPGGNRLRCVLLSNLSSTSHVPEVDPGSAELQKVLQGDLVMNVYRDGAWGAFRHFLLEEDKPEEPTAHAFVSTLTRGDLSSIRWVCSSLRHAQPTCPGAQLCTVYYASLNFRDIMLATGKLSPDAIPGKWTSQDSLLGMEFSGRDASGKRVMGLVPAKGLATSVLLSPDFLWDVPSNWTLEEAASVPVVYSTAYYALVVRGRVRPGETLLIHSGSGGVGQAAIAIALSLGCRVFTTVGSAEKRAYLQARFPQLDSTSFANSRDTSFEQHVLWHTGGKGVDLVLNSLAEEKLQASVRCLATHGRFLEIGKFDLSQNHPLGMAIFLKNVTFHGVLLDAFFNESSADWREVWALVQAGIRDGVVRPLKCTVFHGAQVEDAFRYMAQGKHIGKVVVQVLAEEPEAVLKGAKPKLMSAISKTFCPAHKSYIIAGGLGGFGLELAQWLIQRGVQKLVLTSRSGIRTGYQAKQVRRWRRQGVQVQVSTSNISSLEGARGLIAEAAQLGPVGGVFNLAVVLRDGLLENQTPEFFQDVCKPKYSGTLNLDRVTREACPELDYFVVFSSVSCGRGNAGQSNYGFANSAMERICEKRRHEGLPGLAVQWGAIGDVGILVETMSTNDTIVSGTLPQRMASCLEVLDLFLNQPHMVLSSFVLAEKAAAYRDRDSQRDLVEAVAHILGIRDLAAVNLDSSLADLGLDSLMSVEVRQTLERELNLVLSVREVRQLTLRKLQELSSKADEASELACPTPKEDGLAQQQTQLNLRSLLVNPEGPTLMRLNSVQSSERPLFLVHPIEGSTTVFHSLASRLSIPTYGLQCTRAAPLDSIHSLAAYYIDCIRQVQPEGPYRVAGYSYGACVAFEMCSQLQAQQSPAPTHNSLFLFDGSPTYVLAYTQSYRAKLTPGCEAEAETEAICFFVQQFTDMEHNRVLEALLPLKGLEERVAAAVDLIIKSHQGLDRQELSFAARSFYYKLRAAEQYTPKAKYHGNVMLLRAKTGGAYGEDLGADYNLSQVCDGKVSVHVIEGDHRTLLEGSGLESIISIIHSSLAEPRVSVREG

Regarding `Oc1cc2ccccc2cc1O`, the compound was classed as inactive in assay [1], in [2] and in [3].

With `C[C@]12CC[C@@H]3c4ccc(O)cc4CC[C@H]3[C@@H]1C[C@@H](O)[C@@H]2O`, the compound was called inactive in [2].

`CCCCCCCCCCCCCCC`: the compound was classed as inactive in [4], in assay [5], in assay [6], in assay [7], in assay [8] and in assay [9]. For the same compound, the compound was called inactive in assay [10], in [11], in assay [12], in assay [13], in [14] and in assay [15]. The outcome in assay [16], in assay [17], in assay [18], in assay [19] and in [20] was inactive.

With `CC(C)(C)c1ccc(O)c(O)c1`, the concentration at half-maximal activity (AC50) in assay [2] was 32.3 µM (active).

For `CCC(C)c1ccccc1O` (stereo unspecified), the call in assay [4], in assay [5], in [6], in assay [7], in [8] and in assay [9] was inactive. For the same compound, the compound was classed as inactive in assay [10], in assay [11], in assay [12], in assay [13], in [14] and in assay [15]. For the same compound, the result in assay [16], in assay [17], in assay [18], in [19] and in assay [20] was inactive.

With `CCCCCCCCCCCCOS(=O)(=O)O`, the result in [4], in [6], in [7], in [8], in assay [11] and in assay [12] was inactive. For the same compound, the call in [13], in [14], in assay [16], in assay [17] and in assay [20] was inactive. Also, the half-maximal activity concentration (AC50) was 80.7 µM (active) in assay [5], 85.6 µM (active) in [10], 77.2 µM (active) in [15] and 86.2 µM (active) in [19].

For the compound `Cc1cccc2c1ccc1ccccc12`, the compound was called inactive in [1], in assay [2] and in assay [3].

With `Clc1ccc(Nc2nnc(Cc3ccncc3)c3ccccc23)cc1`, in assay [1], the half-maximal activity concentration (AC50) is 4.2 µM (active). Also, in [2], the compound was classed as inactive.

In the case of `Cc1[nH]nc2c1N=C(c1ccccc1Cl)c1cc([N+](=O)[O-])ccc1N2`, the AC50 in assay [4] was 4.11 µM (active); in assay [5], 7.35 µM (active); in assay [8], 1.22 µM (active); in assay [9] it was 16.1 µM (active); in [10], 9.1 µM (active); in assay [11] it was 12.9 µM (active). Also, the AC50 was 5.4 µM (active) in assay [12]; 88.8 µM (active) in assay [13]; 12.6 µM (active) in assay [14]; 0.742 µM (active) in assay [15]; 4.57 µM (active) in assay [16]; 3.26 µM (active) in assay [17]. For the same compound, the figures for the AC50 in [18] and in assay [19] were 8.72 µM (active) and 31.9 µM (active), respectively. Moreover, the compound was classed as inactive in assay [6], in assay [7] and in assay [20].

One may read the AC50 as the concentration giving half of the maximal activity seen.
